Among all 310,000 compounds or so, about 14,000 (4.5%) showed an effect of 50% or more. Effects have a minus sign here. The sample holds strong results, similar compounds and a random draw of the others, so the mix is not that of the screen.
target: human ether-à-go-go-related gene (hERG) potassium channel (human, UniProt Q12809); experiment: primary screen, population patch clamp on CHO cells stably expressing hERG; higher = less effect of the substance
Protocol: Briefly, Chinese hamster ovary (CHO) cells stably expressing the hERG channel were dislodged from tissue culture flasks and dispensed into PPC plates. […] During the recording, background leak currents were estimated by a 100 ms step to -80 mV from an initial holding potential of -70 mV and subtracted from the subsequent current measurement. The campaign was conducted in two phases using slight differences in recording protocol. In the first phase, the initial voltage pulse used a 100 ms step to -30 mV from a holding potential of -70 mV, a 2 s conditioning step to +25 mV, and a 2 s test step to -30 mV. During the second phase of the screen, the potential during the conditioning step was raised to +45 mV. In both phases of the campaign, a secondary voltage pulse was applied using the same parameters as the second phase initial pulse. The initial and secondary pulses were applied in the absence of compound, and upon application of 1 μM and 10 μM test concentrations. […]
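Further: peak tail current of the secondary pulse compared with the same well before compound.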

Sequence of human ether-à-go-go-related gene (hERG) potassium channel (Q12809 whole entry, looked up): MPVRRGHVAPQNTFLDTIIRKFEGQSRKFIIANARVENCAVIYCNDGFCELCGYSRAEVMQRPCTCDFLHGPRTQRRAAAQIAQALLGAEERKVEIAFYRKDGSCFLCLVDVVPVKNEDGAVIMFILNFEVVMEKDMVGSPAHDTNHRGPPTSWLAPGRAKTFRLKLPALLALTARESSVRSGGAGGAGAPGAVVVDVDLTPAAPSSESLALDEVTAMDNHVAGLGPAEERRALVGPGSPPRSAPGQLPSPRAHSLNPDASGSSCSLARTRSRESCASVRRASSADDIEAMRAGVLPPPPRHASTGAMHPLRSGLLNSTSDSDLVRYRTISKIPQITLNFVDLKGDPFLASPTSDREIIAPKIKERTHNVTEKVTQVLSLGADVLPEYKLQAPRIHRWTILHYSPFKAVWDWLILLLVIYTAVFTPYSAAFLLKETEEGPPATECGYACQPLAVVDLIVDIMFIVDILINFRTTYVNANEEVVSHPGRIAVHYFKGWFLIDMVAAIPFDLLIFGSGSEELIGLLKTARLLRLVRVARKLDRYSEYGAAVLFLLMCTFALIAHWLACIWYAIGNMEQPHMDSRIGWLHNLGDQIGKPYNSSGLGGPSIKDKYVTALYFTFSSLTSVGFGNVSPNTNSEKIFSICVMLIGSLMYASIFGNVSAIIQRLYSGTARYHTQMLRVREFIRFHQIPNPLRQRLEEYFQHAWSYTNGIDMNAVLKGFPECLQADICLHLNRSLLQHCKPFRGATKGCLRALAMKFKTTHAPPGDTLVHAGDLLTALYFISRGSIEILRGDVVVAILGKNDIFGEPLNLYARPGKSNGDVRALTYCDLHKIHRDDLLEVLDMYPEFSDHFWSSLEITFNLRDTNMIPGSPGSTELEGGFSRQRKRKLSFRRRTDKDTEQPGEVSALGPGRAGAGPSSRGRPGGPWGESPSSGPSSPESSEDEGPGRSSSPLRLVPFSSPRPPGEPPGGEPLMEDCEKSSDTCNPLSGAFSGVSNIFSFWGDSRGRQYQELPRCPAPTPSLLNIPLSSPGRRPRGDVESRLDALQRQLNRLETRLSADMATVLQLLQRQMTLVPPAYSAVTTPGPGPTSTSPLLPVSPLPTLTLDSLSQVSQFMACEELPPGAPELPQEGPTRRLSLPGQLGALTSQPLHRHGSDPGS

| SMILES | hERG current change (%, negative = inhibition) at 10uM [%] |
| --- | --- |
| COc1cc(OC)cc(C(=O)NCCCNC(=O)c2cccnc2)c1 | 7.43 |
| Oc1ccccc1CN1CCCC(N2CCc3ccccc3C2)C1 (stereo not shown) | -38.8 |
| O=C(C[n+]1cc(-c2ccccc2)n2c1CCC2)OCc1ccccc1.[Br-] | -15.2 |
| Cc1ccc(OCC(O)CNCc2ccc(F)cc2)cc1 (stereo not shown) | -40.5 |
| COc1cc(O)c(C(CCN2CCN(c3ccccc3)CC2)c2ccc3c(c2)OCO3)c(OC)c1 (stereo not shown) | -16.6 |
| CCOC(=O)c1[nH]c2ccc(OCC)cc2c1NC(=O)CN1CCCC(C)C1 (stereo not shown) | -18.3 |
| CC(C(=O)NCC(=O)Nc1ccc(F)c(F)c1F)N1CCN(Cc2ccc(C#N)cc2)CC1 (stereo not shown) | -61 |
| O=C(N/N=C/c1ccco1)C1CC1c1ccccc1 (stereo not shown) | -4.18 |
| Cc1ccc(C(C)C)c(OCc2nn(CC(=O)c3ccc(OC(F)F)cc3)c3[n+]2CCCCC3)c1.[Br-] | -72.5 |
| O=C(Nc1nc2ccccc2s1)c1cccc(S(=O)(=O)N2CCc3ccccc32)c1 | -7.03 |
| CCN1/C(=C/C(=O)c2ccco2)Sc2ccccc21 | 8.09 |
| COc1ccc(/C=N/Nc2nnc(C)n2N)cc1OC(C)=O.Cl | 14.3 |
| COc1ccc2[nH]c3c(NCCCN4CCCC4=O)ncnc3c2c1 | -14.6 |
| Cc1cccc(N/C(=N/S(=O)(=O)c2ccccc2)c2ccccc2)n1 | -24.9 |
| CCOC(=O)CC(NC(C)=O)c1ccc([N+](=O)[O-])cc1 (stereo not shown) | -1.79 |
| O=C1c2ccccc2S(=O)(=O)c2cc(C(=O)N3CCC(O)CC3)ccc21 | 6.7 |
| COc1nc(OC)nc(N2CCC(C(=O)NCc3cccs3)CC2)n1 | -45 |
| O=S(=O)(CCc1nc2ccccc2o1)c1ccc2ccccc2c1 | 7.8 |
| Cc1cc(C#N)c(C)n1-c1cc(S(=O)(=O)N2CCOCC2)ccc1N1CCCC1 | -14.3 |
| CCOC(=O)C1C(=O)NC(c2ccccc2)=NC1c1ccc(O)c(OC)c1 (stereo not shown) | 9.11 |
| O=C(NCc1ccccc1)c1cccc(NS(=O)(=O)c2cccc3cccnc23)c1 | 6.09 |
| Cc1cc(C(=O)COC(=O)C2CCN(C(=O)c3ccc(Cl)cc3)CC2)c(C)n1CC1CCCO1 (stereo not shown) | -15.2 |

| SMILES | hERG current change (%, negative = inhibition) at 10uM [%] |
| --- | --- |
| CN(C)C(=O)C(Sc1ccc(S(=O)(=O)N2CCCC2)cn1)c1ccccc1 (stereo not shown) | -13.4 |
| Cc1cc(N2C(=O)C(O)=C(C(=O)c3cccs3)C2c2cccc(Br)c2)no1 (stereo not shown) | 6.05 |
| CC(=O)c1cccc(CN2CCC(C(=O)Nc3cccc(-c4ccn[nH]4)c3)CC2)c1 | -3.45 |
| COc1ccc(NC(=O)CN(C)C(=O)c2ccc(N3CCCCC3)c([N+](=O)[O-])c2)cc1 | -76.8 |
| O=C(NCCCN1CCN(CCCNC(=O)c2ccc(F)cc2)CC1)c1ccc(F)cc1 | -51.1 |
| Nc1c(/C=C2\C=Nc3ccccc32)c(=O)nc2sc(CC(=O)N3CCOCC3)nn12 | 17.2 |
| CCN1C(=O)c2ccccc2Sc2ccc(C(=O)NCCN3CCOCC3)cc21 | -5.49 |
| CCn1nnnc1SCC(=O)Nc1cccc(NC(C)=O)c1 | -1.06 |
| COc1ccc(Cl)cc1NC(=O)CN(C)C(=O)c1ccc(OCc2ccccc2)c(OC)c1 | 6.49 |
| Cc1ccnc(SCc2cc(=O)c(OC(=O)c3ccc(S(=O)(=O)N(C)C)cc3)co2)n1 | -36.4 |
| Oc1ccccc1/C=N/NC(=S)NC1CC2CC1C1C=CCC21 (stereo not shown) | 27.3 |
| Cl.OC(CNC1CCCC1)COc1ccc(F)cc1 (stereo not shown) | 5.27 |
| Cl.O=C(/C=C/c1cn(-c2ccccc2)nc1-c1ccc2c(c1)OCCO2)NCCCN1CCOCC1 | -5.65 |
| Cc1ccccc1-c1nn(-c2ccccc2)cc1C(=O)NCC(c1ccco1)N1CCCC1 (stereo not shown) | -14.3 |
| O=C(Nc1ccccc1)Nc1nc(-c2ccc(F)c(F)c2)cs1 | 16.3 |
| CN(C)S(=O)(=O)N(CC(=O)NCc1ccccc1)c1ccccc1 | 1.87 |
| O=C(O)COc1ccccc1/C=N/NC(=O)CN1CCN(S(=O)(=O)c2ccc(Br)cc2)CC1 | 4.89 |
| COc1ccc(C(=O)c2c3ccc([N+](=O)[O-])cc3[n+]([O-])n2CCC[NH3+])cc1.[Cl-] | -47.4 |
| COC(=O)c1cccc(S(=O)(=O)N2CCOCC2)c1 | 6.61 |
| CCc1nc2c(sc3nc4c(cc32)COC(C)(C)C4)c(=O)n1CCN(CC)CC | -38.1 |
| O=C(C1CCN(CCCc2ccccc2)CC1)N(CCc1ccccc1)Cc1ccccc1.O=C(O)C(=O)O | -75 |
| O=C(COc1ccc(Cl)cc1)NCCS(=O)(=O)N1CCN(c2ccccc2F)CC1 | 5.38 |

| SMILES | hERG current change (%, negative = inhibition) at 10uM [%] |
| --- | --- |
| CC(C)=CCc1c(O)ccc2c1OC(c1ccc(O)c(O)c1)CC2=O (stereo not shown) | 9.78 |
| COc1cccc(N2CCN(S(=O)(=O)c3cccc4nsnc34)CC2)c1 | -10.6 |
| CCN(CC)CCn1c2c(c(SCC(=O)Nc3cc(C)cc(C)c3)nc1=O)CCC2 | -62.1 |
| COc1cc(C(=S)N2CCOCC2)ccc1OC(=O)c1ccc([N+](=O)[O-])cc1[N+](=O)[O-] | 17.1 |
| CCN1CCN(C(=O)CCc2nnc3ccc(N4CCN(c5cccc(OC)c5)CC4)nn23)CC1 | -5.55 |
| O=C(CSc1nnnn1C1CCCCC1)NNC(=O)c1ccco1 | 11.3 |
| O=C(c1ccco1)N1CCN(c2ccc(N3CCCCC3)nn2)CC1 | -44.8 |
| O=C(NCc1ccc(F)cc1)NC(=O)c1ccc(Cl)cc1 | 8.5 |
| COCCNC(=O)CN1C(=O)COc2ccc(S(=O)(=O)N3CCCCCC3)cc21 | 20.3 |
| O=C(O)C#Cc1cccc2ccccc12 | 29.8 |
| CCCCCCCCCCOC(=O)Cn1c(COc2ccc(OC)cc2)[n+](C)c2ccccc21.[Cl-] | -83.3 |
| NS(=O)(=O)c1ccc(NC(NC(=O)c2cccnc2)C(Cl)(Cl)Cl)cc1 (stereo not shown) | 6.08 |
| C/C(CC(=O)N(C(C)C)C(C)C)=N\NC(=O)COc1ccc(Br)cc1Br | -51.3 |
| CCOC(=O)C1CCN(S(=O)(=O)c2ccc(Cl)nc2)CC1 | -2.6 |
| Cc1nn(-c2ccccc2)c(C)c1NC(=O)COc1ccc(C#N)cc1 | -36.9 |
| CCOc1ccccc1N1CCN(C(=O)c2cc3cc(OC)ccc3[nH]2)CC1 | -3.66 |
| Cc1ccc(OCc2cc(C(=O)N3CC4C[C@@H]5CC3C[C@H](C4)C5)no2)cc1C | 15.7 |
| CN1CCN(c2ccc(S(=O)(=O)N3CCCCC3)cc2NC(=O)c2ccc(F)cc2F)CC1 | -68.4 |
| COc1ccc(OC)c(S(=O)(=O)N2CCC(C(=O)N3CCN(c4ccc(F)cc4)CC3)CC2)c1 | -78 |
| CCOc1ccc(/C=C2\SC(=S)N(CCCC(=O)NCCCN3CCOCC3)C2=O)cc1 | -4.5 |
| CCOC(=O)c1c(C)[nH]c(C(=O)CSc2ccccc2)c1C | 3.05 |
| COc1ccc(-n2c(-c3ccccc3)c[n+]3c2CCC3)cc1.[Br-] | -20.5 |

| SMILES | hERG current change (%, negative = inhibition) at 10uM [%] |
| --- | --- |
| CSc1ccc(Cl)c(C(=O)OCC(=O)NCC(C)C)c1 | -21 |
| COc1ccc(C(=O)NC2CCN(CC(=O)Nc3c(C)cccc3C)CC2)cc1OC | 18.7 |
| O=C(c1cnc2n(c1=O)CCS2)N1CCN(c2ccc([N+](=O)[O-])cc2)CC1 | -63 |
| CC(C)(C)c1ccc(C(=O)N2CCCN(c3ccc([N+](=O)[O-])cn3)CC2)cc1 | -72.3 |
| COc1ccc(N=Cc2c(O)n(-c3ccc(OC)cc3)c(=O)c3ccccc23)cc1 | 15.2 |
| O=C(COc1ccc2ccccc2c1)Nc1ccc2c3c(cccc13)CC2 | 3.91 |
| O=c1cc(CN2CCN(S(=O)(=O)c3ccccc3)CC2)nc2sccn12 | -2.25 |
| CCC(=O)c1ccc(OCC(O)CNCCc2ccc(Cl)cc2)cc1 (stereo not shown) | -72.1 |
| Cc1cccc(N(CC(=O)N/N=C/c2ccc(OCC(=O)NCc3ccco3)cc2)S(C)(=O)=O)c1C | 4.14 |
| O=C(COC(=O)CNC(=O)c1cccc([N+](=O)[O-])c1)Nc1cccc(S(=O)(=O)N2CCCCC2)c1 | -30.8 |
| CC(=O)c1ccc(OCCCN2CCCCC2)cc1.O=C(O)C(=O)O | -22.2 |
| CN1CCN(C(=O)CSc2nc(-c3ccco3)cc(C(F)(F)F)n2)CC1 | 15.3 |
| CC(C)(C)c1ccc(C(=O)N2CCN(CCNC(=O)C(=O)Nc3ccc(F)cc3)CC2)cc1 | -52.5 |
| O=C(CN(CCc1ccccc1)C(=O)c1csnn1)NC1CCCC1 | -4.71 |
| CCOC(=O)N1CCN(c2c(NCCCOC(C)C)c(=O)c2=O)CC1 | -19.7 |
| Cc1ccc(C(=O)NNC(=O)/C=C\C(=O)O)cc1 | 6.41 |
| COc1ccccc1CN1CCC(n2nccc2NC(=O)CCc2ccccc2)CC1 | -23.9 |
| Cc1cc(C(=O)N2CCCC(N3CCN(c4ccc(F)cc4)CC3)C2)c(C)o1 (stereo not shown) | -59.1 |
| CCOC(=O)C1CN(S(=O)(=O)c2ccc(C)cc2)c2cc(S(=O)(=O)CC)ccc2O1 (stereo not shown) | -41 |
| COCCCNC(=O)c1ccc(OC)c(OC2CCN(C(C)C)CC2)c1 | 10.3 |
| Cc1ccccc1OCC(O)CN1CCC(C)CC1.Cl (stereo not shown) | -34.1 |
| COC(=O)c1[nH]c2ccccc2c1NC(=O)CN1CCN(c2cccc(Cl)c2)CC1 | 6.84 |
